The values that follow come from the supplement of paper PMC6555819.

The test system of the test is VDR:RXRa (NR concentration 270 nM, RXRa partner concentration 90 nM). The test can be described thus: PBM binding z-score (relative to random genomic background probes); higher = stronger binding; sequences stand for … in GC…GCGATTGACAGCGTAGAATGAAGG
The procedure: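 Protein-binding microarray (Agilent 4x180K custom design, double-stranded 60-nt probes: 5' GC cap, 34-nt variable region, 24-nt constant primer region; full probe sequence given). Purified or IVT nuclear receptor:RXRα heterodimers (3:1 NR:RXRα, mostly 270:90 nM) or homodimers were incubated for 1 h in PBS with 2% milk and no ligand, then detected with Alexa488 antibodies. Fluorescence from o1-orientation probes (~5 replicates averaged) was converted to z-scores against 500 random hg19 background probes. Variable regions are seed direct-repeat (DR0–DR5) sites, all their single-nucleotide variants and half-site ablations.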
With TCATATAGGTGAACAGGTGAAAGTCCGTAAGTTA, the PBM binding z-score was found to be 1.19. For the sequence TCGAGTAGGTTACCAATGGGGCATTCTGCTTTCT, the PBM binding z-score was -0.0796. In the case of CCAGACAGGTGAAAGGTAAGTCAGTCTGGTACGC, the PBM binding z-score was 0.522. The sequence TCTTGTAGATGAACAGGAGGTTAAGAAAGATCGA came in with a PBM binding z-score of 0.644.

CGTCAAAGTTCAAGGTGACGTAACAGAAAGCAGC showed a PBM binding z-score of 3.91. As for ATCGAAAGGTCGTGAGGTGAGTATGCAGAAAGGC, the figure is 3.57; as for GCTTGTAGATCAACGTTAAGAAAGACTAAGCTAA, -0.456. In the case of CGAACAAGGTCAAGGACAGTGAATCTCCGCACGC, the PBM binding z-score was 4.11. Sequence CCTTACGGGTCAAGCTTATAGCACGGGTGGTACG showed a PBM binding z-score of 3.11. Consider ACAGACAGGTGATGTAGGTAACTCAGGCTATCAT, for which the PBM binding z-score is -0.00251.

Consider TCTAGTTGGTCAATGGTCACACACTCGAAATGCG, for which the PBM binding z-score stood at 0.851. On to GACACAGGGTCAAGGCCAGAGTACGCGTATTGAT, for which the PBM binding z-score was 4.36.

On to CCTTACGGGTCACGAGGTTATAGTACGACGAGCG, for which the PBM binding z-score is 5.35. GCGGCTGGGGCATCAGCAGGTTACCATAACTTAA: the PBM binding z-score was -0.259. With ACTAGTAGTTGACTTAGGGCAACCGATACGACGC, the PBM binding z-score amounted to 0.0405. Turning to TCGAGTAGGTTAGGGGCAGTCAGAATGGCGTCGA, the PBM binding z-score was determined as 0.0468.

AGAACGAGGGCACGCTGAGATGATAGCAGAGTAG displayed a PBM binding z-score of 0.702. As for CGACCGAGGGCATGAGTTGATAGCAAATGCCGAT, the figure is 1.3; as for CCTAGTTGGTCAGGAGGTCAGACACCGGATATGA, 2.22; as for TTGCCTAGGTCAGATCGGGCCAGTATACGCTATA, 0.82. Turning to GCATATAGGTAATACAAGGTGACAGTCCGATTGT, the PBM binding z-score was 0.313.

On to GGTACGAGGGCATTCGAGTTGATAGCATGGCGAT, for which the PBM binding z-score was determined as 3.71.

Consider CCTACTGGGCCATTCAGAGGTCTTTGATCATATG, for which the PBM binding z-score is -0.301. Sequence TCATATAGGTAAATGATAGGTGAAAGTCCGATCT showed a PBM binding z-score of 1.15. As for GCGACTGGGGCAAAGCAGGTTACCATCAGGTTGG, the PBM binding z-score was -0.194. As for AGAATGAGGTTGTACGTAGATCAGGGAAGAAAGT, the figure is 0.177; as for GCTTGTAGATCAAGGATAAGAAAGACTAAGCTAA, -0.525. CTCGAAAGGTCGTGCTCAGGTGACTATACCAAAC showed a PBM binding z-score of 3.53. TCGAGTAGGTTACCAATGGTGCATTCAGCTTTCT displayed a PBM binding z-score of 0.228. With CCTCGCAGGACAGAAGGTCAGAGCTGTCCGCTTT, the PBM binding z-score worked out at 0.93. In turn, CGTCAAAGTTCAAGGTAACGTTACAGAAAGCAGC showed a PBM binding z-score of 3.97.

Regarding TCTAGTAGTTGAAGGGCAACCGACGAGTCCGTTT, the PBM binding z-score was found to be 0.266. In turn, CGTCAAAGTTCAACTAAGGAAACGTAAAGCACGC registered a PBM binding z-score of 4.16.

CGAACTAGGTCATGCAGGACAGTGAATACATTGA gave a PBM binding z-score of 4.23. Take CGTCCAAGGTCAGAGAGGTCAGTCAATGCCGAGT: the PBM binding z-score stood at 7.68. Consider GCTAGCAGACCATTTGGGTCACTCAATGACGGGC, for which the PBM binding z-score was -0.0299. To GCTAGCAGGGCATTTGGGTCACTCAATGACGGGC belongs 2.15; to TCTAGCAGGTCAGAGGGTCACTCAAGAGGTACGG, 4. To AGTCAAAGTTCAGGACGAGGTTACGTAAAGCACG belongs 4.6; to TCTAGTTGGTCAGAGGTCACACACTCGAAATGCG, 4.95.
